Screening data as filed in PubChem.
Compounds with a hit are over-represented: about 7% of the library has one in this group of screens.
KAT2A inh = GCN5L2 (KAT2A) acetyltransferase inhibition. Q92830. 0.21% of 390,000 active. Potency, µM (highest dose often 58.9 µM), without a hit: at the top dose activity change, negative = inhibition, usual class: inhibitors. GCN5L2 HAT assay, ThioGlo1 CoA-SH fluorescence; note: potency is the fitted concentration of half-maximal effect; % is set by controls: 0 for no effect and ±100 for the full control effect
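Compounds, pin-transferred from DMSO stocks, meet 20nM GCN5L2 for 15 min before the reaction begins with H3(1-25) peptide (75uM) and acetyl-CoA (70uM). Thiol-reactive ThioGlo1 reports CoA release over 20 min at room temperature.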
BAZ2B block = BAZ2B (human) inhibition. AlphaScreen BAZ2B-H3K14Ac peptide displacement. Potency, µM (top dose mostly 114 µM), inactives show top-dose activity change, negative = inhibition, hits mostly inhibitors. 4.4% of 360,000 active. AID 504333; note: potency is the fitted concentration of half-maximal effect; % is set by controls: 0 for no effect and ±100 for the full control effect; nearly all actives have a fitted effect of over 60% in size
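AlphaScreen displacement of biotin-H3(5-23)K14Ac peptide (50 nM final) from BAZ2B (50 nM final) in PBS pH 7.4, 0.01% Tween-20; complex preformed 30 min RT, then compounds (top 110 uM) 30 min RT, beads 20 min dark.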
PI5P4Ka inh = PI5P4K alpha (human) kinase inhibition; P48426; PI5P4Kalpha enzyme, ADP-Glo luminescence, 60 min; active compounds read low; max response, %; 1.2% of 330,000 active; AID 652105; active = max response of -50% or lower; inconclusive = between -30% and -50%; inactive = -30% or higher; note: value at the top dose of about 77 µM; % is set by controls: 0 for no effect and ±100 for the full control effect
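ADP-Glo luminescence end-point read after a 60 min room-temperature kinase reaction of PI5P4Kalpha plus substrate, initiated with ATP at 5 microM final. Buffer: 0.038 M HEPES pH 7.4, EGTA, 0.1% CHAPS, 5% DMSO.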
JMJD2A Tudor inh = JMJD2A Tudor domain (human) inhibition. O75164. AID 504339. AlphaScreen JMJD2A-Tudor / H3K4me3 peptide binding. Potency, µM (doses to about 114 µM), inactives show top-dose activity change, negative = inhibition, most hits filed as inhibitors. 4.4% of 390,000 active; note: potency is the fitted concentration of half-maximal effect; % is set by controls: 0 for no effect and ±100 for the full control effect; nearly all actives have a fitted effect of over 50% in size
PLK1 PBD inh = inhibitors of human PLK1 polo-box domain binding | P53350 | Plk1 PBD binding of FITC phosphopeptide, fluorescence polarization | Potency, µM, for inactives: max response, negative = inhibition, actives largely listed as inhibitors | 2.8% of 360,000 active; note: potency is the fitted concentration of half-maximal effect; series mostly up to about 57 µM; % is set by controls: 0 for no effect and ±100 for the full control effect; nearly all actives have a fitted effect of over 65% in size
HP1b chromo inh = inhibitors of HP1-beta chromodomain binding to methylated histone tails. AlphaScreen HP1-beta / biotin-H3K9me3 peptide binding. P83916. Potency, µM (series often up to 114 µM), for the others: at the highest dose activity change, negative = inhibition, most hits filed as inhibitors. 0.56% of 390,000 active. AID 540317; note: potency is the fitted concentration of half-maximal effect; nearly all actives have a fitted effect of over 70% in size
Target sequence (P83916 whole entry, looked up): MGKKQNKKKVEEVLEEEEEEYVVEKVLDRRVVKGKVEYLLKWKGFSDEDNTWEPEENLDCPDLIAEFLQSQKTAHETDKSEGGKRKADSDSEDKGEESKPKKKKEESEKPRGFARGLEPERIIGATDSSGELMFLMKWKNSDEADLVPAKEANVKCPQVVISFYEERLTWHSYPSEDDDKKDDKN
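AlphaScreen: HP1-beta (50 nM) preformed 30 min with biotin-H3(1-18)K9me3 peptide (50 nM) in PBS pH 7.4, 0.01% Tween-20. Compound added for 30 min at RT, then streptavidin donor/nickel chelate acceptor beads (10 ug/mL) for 30 min.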
Active calls of the source: *; ? = inconclusive; . = no result given; [ ] = dose if it differs, or a comment. Unless noted, calls come from the whole dose curve; as a rule, active = well fitted curve in the direction sought with a large enough effect; inconclusive = small, poorly fitted or top-dose-only effect, or another doubt; inactive = no such curve, though single readings can be large; an effect the other way counts as inactive or inconclusive.

SMILES | KAT2A inh | BAZ2B block | PI5P4Ka inh | JMJD2A Tudor inh | PLK1 PBD inh | HP1b chromo inh
CC(=O)Oc1ccc(/C=C2/SC(=S)N(Cc3ccccc3)C2=O)cc1 | -20% | 3.5µM* | 2 | ? | -4% | ?
O=C(Nc1ccc2[nH]c(=S)sc2c1)Nc1ccccc1F | 19% | ? | -72* | -21% | 21µM* | 25%
Cc1ccc(NCCN(C)C)c2c(=O)c3cc(O)ccc3sc12 | . | . | 3 | 40µM* | 6% | ?
CCN(CC)c1ccc(/C=N/N2CCN(Cc3ccccc3Cl)CC2)c(O)c1 | -22% | 10µM* | -2 | 32µM* | -3% | ?
O=[N+]([O-])c1ccc(OCc2n[nH]c(=S)n2-c2ccccc2)cc1 | 2% | -25% | 0 | 45µM* | -11% | 5%
Cc1csc2nc(COC(=O)c3ccc(Cl)c([N+](=O)[O-])c3)cc(=O)n12 | -2% | 2% | -2 | 28µM* | ? | -21%[57 µM]
CNC(=S)N/N=C/c1cc(C)n(-c2ccc(Cl)c(Cl)c2)c1C | -3% | 35µM* | -8 | ? | -7% | ?
CCCNC(=O)c1cc2c(c(-c3cccc(-c4ccccc4F)c3)n1)[C@@H](CCO)N(C(=O)CC1CC1)C2 | . | . | 9 | . | -8% | .
Cc1cc(C)cc(NC(=O)CSc2nccn2-c2ccccc2)c1 | 3% | ? | . | ? | . | 13%[57 µM]
CCOCC(=O)Nc1ccc2c(c1)N(S(=O)(=O)c1cccs1)CCC2 | -3% | -5% | 3 | -16% | -15% | 23%
C#CCOCCOCCOCCNc1nc(N2CCN(C(=O)C([C@@H](C)O)n3cc([C@@H](N)CCCCN)nn3)CC2)nc(N2CCN(C(=O)[C@H](CC(N)=O)n3cc([C@@H](N)C(C)C)nn3)CC2)n1 (stereo partly drawn) | -2% | . | 11 | ? | -5% | 18%
COc1cc(OC)cc(C(=O)NCc2n[nH]c(=S)n2-c2ccccc2)c1 | -5% | 10% | . | 7.9µM* | -7% | 18%
CCOc1ccccc1N1CCN(Cc2ccc(OC)c(OC)c2OC)CC1 | -2% | ? | . | 4µM* | -7% | ?
Fc1ccccc1/C=N/Nc1ccc(Cl)nn1 | ? | 1% | 2 | -18% | 1% | 26%
CCCC(=O)NC(c1ccc(N(C)C)cc1)c1ccc2cccnc2c1O (stereo not drawn) | -9% | 7%[0.457 µM] | -22 | 22µM* | 27µM* | -17%
Cc1cc(C)nc(NC(=NCCc2c[nH]c3ccccc23)NC(=O)C(C)(C)C)n1 | -10% | -38% | -4 | ? | -7% | -29%
C=CCNS(=O)(=O)c1cccc2cc(C(=O)O)c(O)cc12 | ? | 6% | -57* | -3% | -8% | 45%
O=C(Nc1ccc2c(c1)OCO2)C1CC1 | -4% | -35% | -6 | ? | -3% | -2%
CCOc1cc(CNCc2ccccn2)cc(Cl)c1OC | 3% | 56µM* | -3 | 45µM* | 2% | 26%
Cc1cc(C(=O)COC(=O)c2ccc([N+](=O)[O-])o2)c(C)n1CC1CCCO1 (stereo not drawn) | -14% | ? | -6 | -27% | -7% | 10%
COc1ccc(CCNC(=O)CCn2c(=O)c3ccccc3n(Cc3ccccc3)c2=O)cc1OC | -4% | -4% | . | -4% | . | 20%
C[C@H](CO)N1C[C@H](C)[C@@H](CN(C)Cc2ccc3c(c2)OCO3)Oc2c(NC(=O)Cc3ccccc3)cccc2C1=O | -5% | . | -1 | -29% | -7% | 19%
CNc1ccc(Br)cc(C(=O)/C=C/c2ccc(OC)cc2OC)c1=O | -20% | 32µM* | ? | 32µM* | ? | ?
COc1cccc(NC(=S)NN=C2CCCCCC2)c1 | -5% | 56µM* | -18 | ? | -13% | -34%
